Data taken from PubChem BioAssay (NCI).
The panel holds about 83,000 compounds, 20% with a hit somewhere; the sample as a whole holds those more often.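 Values shown are percent growth following 48 h exposure of cells in 96-well plates to a single concentration of compound; below 10 was considered active.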 Active and inactive are the calls of the source.

These compounds were tested on 786-0 renal (assay: NCI-60 one-dose screen, 48 h (100 = growth as untreated, 0 = no growth, -100 = all killed)). Details: 10 µM unless noted.

Row | Compound | growth
1 | N#CC1=C(N)Oc2c(c(N)nn2-c2ccccc2)C1c1ccc(Cl)cc1Cl (stereo not drawn) | 102% (inactive)
2 | C=C(C)[C@@H]1CC[C@]2(C=O)CC[C@]3(C)[C@H](CC[C@@H]4[C@@]5(C)C/C(=C/c6cccnc6)C(=O)C(C)(C)[C@@H]5CC[C@]43C)[C@@H]12 | 101% (inactive)
3 | C=C(C)[C@@H]1CC[C@]2(C(=O)N3CCN(CC)CC3)CC[C@]3(C)[C@H](CC[C@@H]4[C@@](C)(CCC(=O)N5CCN(CC)CC5)[C@H](C(=C)C)CC[C@]43C)[C@@H]12 | 0.392% (active)
4 | CCN1CCN(C(=O)[C@]23CCC(C)(C)C[C@H]2C2=CC[C@@H]4[C@@]5(C)CC/C(=N/O)C(C)(C)[C@@H]5CC[C@@]4(C)[C@]2(C)CC3)CC1 | 57.5% (inactive)
5 | N#CC1=C(N)Oc2c(sc3c(F)cccc23)C1c1ccc(Cl)cc1 (stereo not drawn) | 21.1% (inactive)
6 | O=C1c2cccc3cccc(c23)C(=O)N1CC#Cc1ccc2c3c(cccc13)C(=O)N(CCN1CCNCC1)C2=O | -2.58% (active)
7 | C=C(C)[C@@H]1CC[C@]2(/C=N/Nc3ccncc3)CC[C@]3(C)[C@H](CC[C@@H]4[C@@]5(C)CCCNC(C)(C)[C@@H]5CC[C@]43C)[C@@H]12 | 99.8% (inactive)
8 | Cc1ccnc2c(OCc3ccccc3)cccc12 | 96.1% (inactive)
9 | C=CC(=O)N[C@H](Cc1ccc(-c2cc(Cl)cc(Cl)c2)cc1)[C@H](O)[C@@H](O)C(=O)O | 92.2% (inactive)
10 | C=COCCCCCCCCCCCCCCCCCC | 102% (inactive)
11 | COc1cc2ncnc(Nc3ccc(Oc4ccnc(C)c4)c(C)c3)c2cc1NC(=O)CC1CCSS1 (stereo not drawn) | 52.5% (inactive)
12 | CN1CCN(c2nc(-c3csc(-c4cccs4)n3)cc3ccccc23)CC1 | 48.1% (inactive)
13 | O=C(O[C@@H]1Cc2c(O)cc(O)cc2O[C@@H]1c1cc(O)c(O)c(O)c1)c1cc(O)c2c(c1)OCO2 | 94.4% (inactive)
14 | C/C(Cc1ccc(Cl)cc1)=C(/c1ccc(Cl)cc1)c1ccc(OCCN2CCCC2)cc1 | 86% (inactive)
15 | Cc1cc(N(CCCNc2ccnc3cc(Cl)ccc23)Cc2ccco2)nc(N2CCOCC2)n1 | 68% (inactive)
16 | Cc1ccccc1-c1nc(C(Cl)Cl)nc2cc(-c3ccccc3)nn12 | 93.7% (inactive)
17 | O=C1/C(=C\C(Cl)=C/c2ccc([N+](=O)[O-])cc2)SC(=S)N1CCc1ccc(O)cc1 | -46.4% (active)
18 | Brc1ccc2c(c1)c(-c1nc(-c3c[nH]c4ncccc34)cs1)cn2CCCN1CCCCC1 | -74.8% (active)
19 | Cn1c(/C(C#N)=C/c2ccc3ccccc3c2)cc2ccccc21 | 34.1% (inactive)

Row | Compound | growth
20 | CN(CSc1ccc(Cl)cc1)c1ccc(CSc2ccc(Cl)cc2)cc1 | 31.6% (inactive)
21 | CCNCCCn1c2c(c3ccc([N+](=O)[O-])cc3c1=O)C(=O)c1cc(OC)cnc1-2 | -91.7% (active)
22 | CC1(C)NC2=C(C(Nc3cccnc3)N1)C(c1ccc([N+](=O)[O-])cc1)C(C(=O)c1ccc(N=[N+]=[N-])cc1)O2 (stereo not drawn) | 100% (inactive)
23 | COc1ccc(C2C(C#N)=C(N)Oc3c2sc2c(F)cccc32)cc1 (stereo not drawn) | 29.4% (inactive)
24 | COc1cc(-c2cc3ncccc3c3[nH]c(=O)c4cccnc4c23)cc(OC)c1OC | 24.7% (inactive)
25 | CCCCC/C(=C\c1ccccc1)C1OC(C)C(C)O1 (stereo not drawn) | 91.2% (inactive)
26 | COc1ccc2c(c1)c(-c1nc(-c3c[nH]c4ncccc34)cs1)cn2CCNC(=O)OC(C)(C)C | 73.6% (inactive)
27 | COc1cc(/C=C/c2cc(/C=C/c3ccc(O)c(OC)c3)n(-c3ccccc3)c(=O)n2)ccc1O | 85.1% (inactive)
28 | CCN1CCN(C(=O)[C@]23CC[C@@H](C)[C@H](C)[C@H]2C2=CC[C@@H]4[C@@]5(C)C/C(=C/c6cccc(OC)c6OC)C(=O)C(C)(C)[C@@H]5CC[C@@]4(C)[C@]2(C)CC3)CC1 | 49.7% (inactive)
29 | COc1cc2c(cc1-c1c(C)noc1C)ncc1nc(C3CCCCC3)n([C@@H](C)COC(F)F)c12 | 42.8% (inactive)
30 | CC(=O)OC[C@]12CC[C@@H](/C(C)=N/O)[C@@H]1[C@H]1CC[C@@H]3[C@@]4(C)CCCNC(C)(C)[C@@H]4CC[C@@]3(C)[C@]1(C)CC2 | 73.5% (inactive)
31 | Brc1cnc2[nH]cc(-c3nnc(-c4ccccc4)o3)c2c1 | 73.6% (inactive)
32 | COc1ccc2[nH]c(-c3ccc(Cl)cc3)cc(=O)c2c1 | 88.3% (inactive)
33 | CCN1CCN(C(=O)[C@]23CCC(C)(C)C[C@@H]2C2=CC[C@@H]4[C@@]5(C)C/C(=C/c6ccncc6)C(=O)C(C)(C)[C@@H]5CC[C@@]4(C)[C@]2(C)CC3)CC1 | -73.6% (active)
34 | COc1ccc(/C=C(\C#N)c2cc3ccccc3n2S(C)(=O)=O)cc1 | 99.9% (inactive)
35 | Cc1ccc(S(=O)(=O)Nc2ccc(-c3cc(-c4cccc(F)c4)c(C#N)c(=O)[nH]3)cc2)cc1 | 102% (inactive)
36 | N#CC1=C(N)Oc2c(c(N)nn2-c2ccccc2)C1c1ccc(Cl)cc1 (stereo not drawn) | 98.8% (inactive)
37 | C=C(C)[C@@H]1CC[C@]2(CN)CC[C@]3(C)[C@H](CC[C@@H]4[C@@]5(C)CCC(=O)NC(C)(C)[C@@H]5CC[C@]43C)[C@@H]12 | 84.6% (inactive)
38 | CC1(C)[C@@H](O)CC[C@]2(C)[C@H]3CC[C@@H]4[C@H]5[C@H](C(=O)/C=C/c6ccc(C(F)(F)F)cc6)CC[C@]5(CO)CC[C@@]4(C)[C@]3(C)CC[C@@H]12 | 64.9% (inactive)
